Here are results for 15 molecules from PubChem BioAssay (NCATS).

Molecules are shown by their SMILES. Records with an inconclusive call do not appear. A number with no mark means an inactive call. Active and inactive are the calls of the source. Calls come from the whole dose curve; as a rule, active = well fitted curve in the direction sought with a large enough effect; inconclusive = small, poorly fitted or top-dose-only effect, or another doubt; inactive = no such curve, though single readings can be large; an effect the other way counts as inactive or inconclusive.

A short description of assay [1]: Quantitative High-Throughput drug screen in 47 multiple myeloma cell lines against the NCATS MIPE library collection: JIM3_ECACC cell viability assay (AID 1918963; note: nearly all actives have a fitted effect of over 35% in size). The essentials:
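Primary qHTS used for cherry-picking: cells at 500/well, library compounds for 48 h (37C, 5% CO2), luminescent ATP assay.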

A short description of assay [2]: Quantitative High-Throughput drug screen in 47 multiple myeloma cell lines against the NCATS MIPE library collection: JIM1_ECACC cell viability assay (AID 1918964). The method, boiled down:
(§1)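 CellTiter-Glo ATP luminescence gave viability after 48 h compound treatment at 37C of 500 multiple myeloma cells per well. Normalisation used DMSO-only wells as 100% and media-only wells as 0% viability; primary qHTS of approved and investigational drugs.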

Assay [3] is described as follows: Quantitative High-Throughput drug screen in 47 multiple myeloma cell lines against the NCATS MIPE library collection: H1112_PLB cell viability assay (AID 1918967; note: nearly all actives have a fitted effect of over 30% in size). The method, boiled down:
as §1

Assay [4] is described as follows: Quantitative High-Throughput drug screen in 47 multiple myeloma cell lines against the NCATS MIPE library collection: Karpas25_ECACC cell viability assay (AID 1918968; note: nearly all actives have a fitted effect of over 35% in size). The essentials:
as §1

A short description of assay [5]: Quantitative High-Throughput drug screen in 47 multiple myeloma cell lines against the NCATS MIPE library collection: KMS27_JCRB cell viability assay (AID 1918970). Note: nearly all actives have a fitted effect of over 30% in size. Particulars: KMS27 myeloma cells, CellTiter-Glo ATP viability, 48 h; viability (% of DMSO): at 45.8 µM (top of the series). The essentials: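 CellTiter-Glo luminescence after 48 h drug exposure at 37 °C; 500 cells/well, 1536-well format, pin-tool compound addition; DMSO = 100%, media-only = 0% viability.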
On the technique in general: In ATP-based viability assays light output follows the ATP content of the culture.

Assay [6] is described as follows: Quantitative High-Throughput drug screen in 47 multiple myeloma cell lines against the NCATS MIPE library collection: KMS12PE_JCRB cell viability assay (AID 1918972). Note: nearly all actives have a fitted effect of over 30% in size. The essentials: (§2)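 We plated 500 myeloma cells per well, pinned in MIPE 4.0 compounds, and incubated for 48 hours at 37C. ATP was then quantified with CellTiter-Glo, with DMSO and media-only wells defining 100% and 0%.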

A short description of assay [7]: Quantitative High-Throughput drug screen in 47 multiple myeloma cell lines against the NCATS MIPE library collection: KMS20_JCRB cell viability assay (AID 1918973). Note: nearly all actives have a fitted effect of over 45% in size. The method, boiled down: as §1
Assay [8] is described as follows: Quantitative High-Throughput drug screen in 47 multiple myeloma cell lines against the NCATS MIPE library collection: KMS26_JCRB cell viability assay (AID 1918975). Note: nearly all actives have a fitted effect of over 45% in size. The method, boiled down:
(§3)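 Inhibition of cell viability is measured here. Each line was plated at 500 cells per well, treated with MIPE 4.0 drugs, kept 48 hours at 37C, then assayed for ATP content by CellTiter-Glo luminescence.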

Assay [9] in a line: Quantitative High-Throughput drug screen in 47 multiple myeloma cell lines against the NCATS MIPE library collection: NCIH929_DSMZ cell viability assay (AID 1918978). Note: nearly all actives have a fitted effect of over 35% in size. The essentials:
(§4)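 Plated at 500 cells per well, myeloma lines received MIPE 4.0 compounds by pin tool. Following 48 h culture at 37 °C, CellTiter-Glo luminescence gave viability relative to DMSO and media-only controls.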

The nature of assay [10]: Quantitative High-Throughput drug screen in 47 multiple myeloma cell lines against the NCATS MIPE library collection: OCIMY1_PLB cell viability assay (AID 1918979). Note: nearly all actives have a fitted effect of over 35% in size. The essentials:
as §4

Assay [11] can be described thus: Quantitative High-Throughput drug screen in 47 multiple myeloma cell lines against the NCATS MIPE library collection: MM1R_ATCC cell viability assay (AID 1918981). Note: nearly all actives have a fitted effect of over 35% in size. The method, boiled down: as §4
Assay [12] is described as follows: Quantitative High-Throughput drug screen in 47 multiple myeloma cell lines against the NCATS MIPE library collection: INA6_PLB cell viability assay (AID 1918965; note: nearly all actives have a fitted effect of over 55% in size). The method, boiled down:
as §2

A short description of assay [13]: Quantitative High-Throughput drug screen in 47 multiple myeloma cell lines against the NCATS MIPE library collection: KMS12BM_JCRB cell viability assay (AID 1918971). Note: nearly all actives have a fitted effect of over 35% in size. The essentials:
as §3

Assay [14] is described as follows: Quantitative High-Throughput drug screen in 47 multiple myeloma cell lines against the NCATS MIPE library collection: MOLP8_DSMZ cell viability assay (AID 1918977). Note: nearly all actives have a fitted effect of over 45% in size. The method, boiled down:
as §4

Assay [15] is described as follows: Quantitative High-Throughput drug screen in 47 multiple myeloma cell lines against the NCATS MIPE library collection: MM1S_ATCC cell viability assay (AID 1918980). Note: nearly all actives have a fitted effect of over 45% in size. The essentials: as §4
Assay [16] in a line: Quantitative High-Throughput drug screen in 47 multiple myeloma cell lines against the NCATS MIPE library collection: JJN3_DSMZ cell viability assay (AID 1918966; note: nearly all actives have a fitted effect of over 50% in size). The method, boiled down: as §1
The nature of assay [17]: Quantitative High-Throughput drug screen in 47 multiple myeloma cell lines against the NCATS MIPE library collection: MMM1_PLB cell viability assay (AID 1918976). Note: nearly all actives have a fitted effect of over 35% in size. The method, boiled down:
as §4
Potency is the fitted concentration of half-maximal effect.

With `C[C@H](O)[C@@H]1C(=O)N2C(C(=O)O)=C(S[C@@H]3CN[C@H](CNS(N)(=O)=O)C3)[C@@H](C)[C@@H]12`, the Potency entry in [1], in assay [2], in [3], in [4], in assay [5] and in assay [6] was “inactive” in each case. Moreover, the Potency result in assay [7], in assay [8], in assay [9], in assay [10] and in assay [11] was “inactive” in each case.
For `CCOC(=O)C1=C(C)NC(=S)NC1c1cccc(O)c1` (configuration not stated), the Potency in assay [1] was 0.0372 µM (active); in assay [2], 296 nM (active); in [12], 26.4 nM (active); in [4], 0.0296 µM (active); in [5], 0.0469 µM (active); in assay [13], 0.0662 µM (active). Moreover, the Potency in assay [6] was 0.372 µM (active); in assay [14], 0.0372 µM (active); in assay [9], 0.0372 µM (active); in assay [15], 41.8 nM (active); in [11], 0.0296 µM (active).
Regarding `O=C1c2c(O)cccc2[C@@H]([C@@H]2O[C@H](CO)[C@@H](O)[C@H](O)[C@H]2O)c2cc(CO)cc(O)c21`, the Potency entry in assay [1], in [12], in assay [3], in [4], in assay [5] and in [13] was “inactive” each time. Further, the Potency entry in assay [6], in assay [7], in [8], in [14], in assay [9] and in [10] was “inactive” in each case. Moreover, in assay [11], the Potency entry is “inactive”.
On to `C=C1C(=O)O[C@H]2[C@@H]1CCC(C)=CCC[C@@]1(C)O[C@@H]21`, for which the Potency in assay [1] was 2.96 µM (active); in assay [12], 935 nM (active); in [16] it was 7.43 µM (active); in [3], 4.18 µM (active); in assay [4] it was 1.05 µM (active); in assay [5] it was 9.35 µM (active). The Potency is 8.33 µM (active) in [13]; 1.66 µM (active) in assay [7]; 3.72 µM (active) in assay [8]; 13.2 µM (active) in assay [17]; 2.96 µM (active) in assay [9]; 5.26 µM (active) in assay [10]. The Potency is 5900 nM (active) in assay [15] and 3.72 µM (active) in [11].
Regarding `CC(C)n1cnc2c(NCCc3ccc(O)cc3)nc(-c3csc4ccccc34)nc21`, the Potency in [1] is 9.35 µM (active); in [12], 20900 nM (active); in [3], 13.2 µM (active); in assay [4], 4.18 µM (active); in assay [7], 7.43 µM (active); in assay [8], 11.8 µM (active). Besides, the Potency in assay [15] is 743 nM (active); in assay [11], 7.43 µM (active).
Consider `CC(=O)NC(CS)C(=O)O` (configuration not stated), for which the Potency entry in assay [1], in assay [3], in assay [4], in assay [7] and in assay [9] was “inactive” each time. In addition, the results for the Potency in assay [12] and in assay [17] were 2960 nM (active) and 18.7 µM (active), respectively.
Take `Cc1cn([C@@H]2O[C@H](CO)[C@@H](O)[C@H]2F)c(=O)[nH]c1=O`: the Potency entry in assay [1], in assay [12], in [3], in assay [4], in assay [9] and in assay [10] was “inactive” in each case. Moreover, the Potency result in assay [11] is “inactive”. Besides, the Potency in [6] was 13.2 µM (active).
Consider `C[C@H](CCC(=O)O)[C@H]1CC[C@H]2[C@@H]3[C@H](O)C[C@@H]4C[C@H](O)CC[C@]4(C)[C@@H]3CC[C@]12C`, for which the Potency result in assay [1], in assay [12], in assay [3], in assay [4], in assay [5] and in assay [13] was “inactive” throughout. For the same molecule, the Potency result in assay [6], in assay [7], in assay [8], in [14], in assay [9] and in assay [10] was “inactive” each time. In addition, in assay [15], the Potency entry is “inactive”.
Turning to `C[N+]1(C)[C@@H]2C[C@@H](OC(=O)C(O)(c3cccs3)c3cccs3)C[C@H]1[C@@H]1O[C@@H]12`, the Potency result in [1], in assay [12], in assay [16], in [3], in assay [4] and in assay [5] was “inactive” throughout. The Potency entry in [6], in [7], in [14], in assay [9], in assay [10] and in assay [11] was “inactive” in each case.
For the molecule `CC(=O)N[C@H]1[C@@H]([C@H](O)[C@H](O)CO)OC(C(=O)O)=C[C@@H]1N=C(N)N`, the Potency result in [1], in assay [12], in assay [3], in assay [4], in assay [5] and in assay [13] was “inactive” each time. For the same molecule, the Potency result in assay [8], in assay [9], in [10], in assay [15] and in assay [11] was “inactive” each time.
In the case of `CCCCCN=C(N)NN=Cc1c[nH]c2ccc(OC)cc12`, the Potency in assay [1] is 5.26 µM (active); in [2] it was 1480 nM (active); in assay [12] it was 526 nM (active); in assay [8], 10.5 µM (active); in assay [9], 13.2 µM (active).
With `CC(C)[C@H](CO)Nc1nc(Nc2cccc(Cl)c2)c2ncn(C(C)C)c2n1`, the Potency in assay [1] is 18.7 µM (active); in assay [12], 18700 nM (active); in assay [3], 26.4 µM (active); in assay [4], 26.4 µM (active); in assay [7], 20.9 µM (active); in assay [8], 23.5 µM (active). Moreover, the Potency is 26.4 µM (active) in assay [17]; 18.7 µM (active) in assay [14]; 18.7 µM (active) in assay [9]; 23.5 µM (active) in [10]; 18.7 µM (active) in [11].
As to `Cc1onc(-c2ccccc2)c1C(=O)N[C@@H]1C(=O)N2[C@@H](C(=O)O)C(C)(C)S[C@@H]12`, the Potency result in assay [1], in [2], in assay [3], in [4], in assay [6] and in [8] was “inactive” throughout. Besides, the Potency result in assay [9] and in assay [11] was “inactive” throughout.
With `CCCCCCCCCCCCc1ccc(S(=O)(=O)Nc2nncs2)cc1`, the Potency entry in assay [1], in [12], in assay [3], in assay [4], in [5] and in assay [13] was “inactive” throughout. For the same molecule, the Potency result in assay [8] and in assay [9] was “inactive” throughout. Further, the Potency in assay [11] is 18.7 µM (active).
With `CC(=O)N[C@@H]1[C@H](O[C@@H]2c3ccc(c(Cl)c3)Oc3cc4cc(c3O[C@H]3O[C@H](CO)[C@@H](O)[C@H](O)[C@H]3NC(=O)CCCCCCCC(C)C)Oc3ccc(cc3Cl)C[C@H]3NC(=O)[C@H](N)c5ccc(O)c(c5)Oc5cc(O)cc(c5)[C@H](NC3=O)C(=O)N[C@H]4C(=O)N[C@H]3C(=O)N[C@@H]2C(=O)N[C@@H](C(=O)O)c2cc(O)cc(O[C@H]4O[C@H](CO)[C@@H](O)[C@H](O)[C@H]4O)c2-c2cc3ccc2O)O[C@H](CO)[C@@H](O)[C@@H]1O`, the Potency entry in assay [1], in [12], in [4], in assay [5], in assay [13] and in assay [6] was “inactive” each time. Besides, the Potency result in [8], in assay [14], in [9], in assay [10] and in assay [11] was “inactive” each time.
